# This is one part of a sample in which hits are shown more often than they occur.
# VCAM1 TNFa pot: TNF alpha stimulated VCAM1 expression potentiation; HUVEC TNFa-stimulated VCAM-1 immunofluorescence, high-content imaging; scaled per plate to unstimulated/TNFa-only wells; activation, % at 2 µM; 0.19% of 93,000 active;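 active = activation above the screen mean plus 3 SD, with well images confirming the hit on visual review, cut at about 28% in these data, passing the limit was not always enough; inconclusive = activation above that limit but images do not confirm it; inactive = activation not above that limit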;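 also: signal is the number of cytoplasmic VCAM-1 stained grains per positive cell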
# VCAM1 pot conf: enhancers of VCAM1 induction in HUVEC – imaging, triplicate retest, confirmation; 230 tested, under 10 active; AID 1034; activation, % at 2 µM; HUVEC TNFa-stimulated VCAM-1 immunofluorescence imaging; shares compounds with VCAM1 TNFa pot;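 active = activation above 30% in triplicate retests at 2 µM, then confirmed by visual review of the well images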;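 also: scaled per plate between unstimulated and TNFa-stimulated DMSO control wells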
# Starred values were filed as active, the others as inactive; u = inconclusive.
SMILES,VCAM1 TNFa pot,others
COc1ccc(C(=O)OCC(=O)NCc2ccco2)cc1S(=O)(=O)N1CCN(c2cccc(Cl)c2)CC1,-8.9,
Cn1c(=O)c(C(=O)c2ccccc2)nc2ccccc21,-7.1,
CCOC(=O)N1CCN(CC(=O)Nc2ccc(C)c(Br)c2)CC1,-16.7,
CCCCCCOC(=O)c1ccccc1NC(=O)/C=C/C(=O)O,1.0,
Cc1cc(OCC(=O)NCc2nc(-c3ccccc3)no2)c(C)cc1Br,9.9,
O=C(N/C=C/c1ccc(Cl)cc1)NCc1ccc(Cl)cc1,9.8,
O=C(c1cnn2c(C(F)(F)F)cc(-c3cccs3)nc12)N1CCN(C(c2ccccc2)c2ccccc2)CC1,24.0,
N#CC(C#N)=CC1=C2OC(c3ccccc3)=CC(c3ccccc3)=C2CCC1,-8.0,
COc1ccc(N/C(=N\c2nc(C)cc(C)n2)NC(=O)C(C)C)cc1OC,2.7,
Cc1cc(C(=O)CN2C(=O)c3ccccc3C2=O)c(C)n1C1CC1,128.6*,VCAM1 pot conf=-14.4
CCn1cc(C(=O)NCc2ccco2)c2cc(OC)c(OC)cc2c1=O,u,VCAM1 pot conf=-9.7
Cn1c(=O)c2c(-c3ccncc3)c3c(nc2n(C)c1=O)-c1ccccc1C3=O,19.8,
CCOC(=O)C(CCCOc1ccc(C(C)CC)cc1)C(=O)OCC (stereo not given),3.7,
CN1CCN(c2ccccc2NC(=O)c2ccc(OCc3ccccc3)cc2)CC1,7.3,
Brc1ccc(NCc2cccc3ccccc23)nc1,31.1*,VCAM1 pot conf=-36.1
CCCC(C)C(=O)Nc1ccncc1 (stereo not given),32.0,
CCOc1cccc(C(=O)Nc2ccc3oc(Cc4ccc(Cl)cc4)nc3c2)c1,-23.7,
O=C(NC1CCCCC1)C1CCCN1S(=O)(=O)c1cccc2nsnc12 (stereo not given),-1.2,
C=CCNc1oc(-c2ccc(OC)cc2)nc1C#N,44.8*,VCAM1 pot conf=-10.1
COc1cc(OC)cc(C(=O)n2nc(C)cc2C)c1,-6.9,
COCCn1c(SCC(=O)Nc2ccc(Cl)cn2)nc2ccccc21,-7.4,
O=C(c1cnn2c1NC(c1ccco1)CC2C(F)(F)F)N1CCN(c2cccc(Cl)c2)CC1 (stereo not given),-4.6,
CSc1n[nH]c(NCc2cccs2)n1,35.4,
CCCCOc1ccc(NC(=O)CSc2nnnn2C)cc1,2.2,
Cc1nnc(NC(=O)c2cccc(F)c2)s1,3.3,
COc1ccc(C(=S)N2CCN(C)CC2)cc1Br,37.5*,VCAM1 pot conf=-21.5
Cc1ccc(S(=O)(=O)N(C)CC(=O)NC2CC(C)(C)NC(C)(C)C2)cc1,14.2,
CSc1nc(C)cc(OCC#N)n1,9.9,
CC(C)CN1C(=O)c2ccc(C(=O)Nc3nccs3)cc2C1=O,-24.4,

# Compound activity (PubChem BioAssay)
